Inhibition data for 93 molecules are collected here from PubChem BioAssay AID504329 (Southern Research Specialized Biocontainment Screening …, 2011).

Structures are written as SMILES. The campaign covered roughly 340,000 compounds. About 1,000 (0.29%) were called active. Cut-off read from the data, not from the text of the source: inconclusive = inhibition above about 27% without an active follow-up result; inactive = below that. These entries were drawn from the full list. Entries with a potency or affinity are not part of this list.

The experiment can be described thus: H1N1 influenza NS1A inhibitors, functional cell based assay (AID 504329). To be noted: percent inhibition, at 12.5 µM, active compounds read high.
What is called inhibition is the drop in the measured response relative to a control, in per cent. Consider `COc1ccc(NC(=O)CC2(CC(=O)N3CCOCC3)CCCC2)cc1Cl`, for which the inhibition was -1.17% (inactive).
Regarding `CC1CC(C)CN(S(=O)(=O)c2ccc(C(=O)Nc3nnc(C4CC4)o3)cc2)C1` (stereo not drawn), the inhibition was -2.79% (inactive).
The figure for `CC(C)(C)NC(=O)C(c1ccccc1F)N(Cc1ccco1)C(=O)c1csnn1` (stereo not drawn) is -1.84% (inactive).
The figure for `O=C(O)C(c1ccccc1)N1C(=O)/C(=C\c2ccc(O)c(O)c2)SC1=S` (stereo not drawn) is 10.8% (inactive).
Regarding `Cc1nc2ccc(C(=O)N/N=C/c3cc([N+](=O)[O-])ccc3O)cc2[nH]1`, the inhibition is 19% (inactive).
`Cc1ccccc1/C=N/Nc1nc2ccccc2[nH]1`: the inhibition was -2.18% (inactive).
The figure for `COc1ccc(O)c(/C=N/Nc2nc3ccccc3[nH]2)c1` is -13.2% (inactive).
In the case of `C(=N\Nc1nc2ccccc2[nH]1)/c1ccc2ncccc2c1`, the inhibition is -2.83% (inactive).
The figure for `O=S1(=O)N=C(N/N=C/c2cccs2)c2ccccc21` is 3.71% (inactive).
`Oc1ccccc1/C=N/Nc1nn[nH]n1`: the inhibition is -4.08% (inactive).
As for `O=S1(=O)N=C(N/N=C/c2ccco2)c2ccccc21`, the inhibition is -20% (inactive).
The figure for `COc1ccc([N+](=O)[O-])cc1/C=N/Nc1nn[nH]n1` is -3.63% (inactive).
The figure for `Cc1ccc(C(=O)N2CCN(c3ccccc3Cl)CC2)cc1[N+](=O)[O-]` is -8.39% (inactive).
Consider `COCCn1c(-c2ccc(SC)cc2)nc2c1c(=O)[nH]c(=O)n2CC(C)C`, for which the inhibition is 6.85% (inactive).
On to `Cc1ccc(C)c(OC(C)C(=O)Nc2nccs2)c1` (stereo not drawn), for which the inhibition is -0.26% (inactive).
The figure for `Cc1ccc(S(=O)(=O)N[C@H](C(=O)OCC(=O)NC(=O)Nc2ccc3c(c2)OCCO3)C(C)C)cc1` is -8.36% (inactive).
The figure for `CC(=O)Nc1ccc(NC(=O)C(C)OC(=O)C(C)SCC(=O)Nc2ccc(C)cc2)cc1` (stereo not drawn) is -10.9% (inactive).
Consider `N#Cc1ccccc1S(=O)(=O)N1CCN(CC(=O)Nc2ccccc2C(=O)NC2CC2)CC1`, for which the inhibition was -1.3% (inactive).
For the molecule `Fc1ccc(-c2csc(-c3ccccn3)n2)cc1F`, the inhibition was -3.95% (inactive).
Take `Cc1ccc2ccc3cccc4ccc1c2c34`: the inhibition was -18.9% (inactive).
For `COc1cnc(-c2ccccn2)nc1Sc1ccc(F)cc1`, the inhibition was 6.63% (inactive).
The figure for `O=[N+]([O-])c1ccc(/C=N/Nc2ccccn2)cc1` is -3.42% (inactive).
The figure for `O=[N+]([O-])c1cc(Cl)cc(/C=N/Nc2nc3ccccc3s2)c1O` is 3.56% (inactive); for `O=[N+]([O-])c1cccc(/C=N/Nc2ccccn2)c1` it is 0.08% (inactive); for `O=[N+]([O-])c1ccc(NN=Cc2cc(Br)ccc2O)nc1` it is 6.5% (inactive).
The figure for `O=[N+]([O-])c1ccc(/C=N/NC2=NS(=O)(=O)c3ccccc32)cc1` is 1.07% (inactive).
Take `O=[N+]([O-])c1ccc(O)c(/C=N/Nc2ccccc2Cl)c1`: the inhibition is -14.4% (inactive).
The figure for `O=[N+]([O-])c1cccc(/C=N/NC2=NS(=O)(=O)c3ccccc32)c1` is -4.67% (inactive).
The figure for `O=[N+]([O-])c1ccc(Cl)cc1C=NNc1ccccn1` is -1.7% (inactive).
Take `O=C(NCCc1ccc2c(c1)OCCO2)c1ccc([N+](=O)[O-])cc1Cl`: the inhibition is -0.08% (inactive).
The figure for `O=C(CSc1nnnn1-c1ccc2c(c1)OCO2)NCc1ccccc1` is 0.06% (inactive); for `CCCCOc1c(Br)cc(CNCCCN2CCOCC2)cc1OC` it is 1.13% (inactive).
The figure for `Cc1ccc(CNc2cc(C(=O)O)ccc2C)s1` is 14.2% (inactive).
The figure for `O=C(NCc1ccccc1F)C1CCCN1S(=O)(=O)c1ccc(F)cc1` (stereo not drawn) is 4.5% (inactive); for `O=C(O)c1cccc(NC(=O)c2ccccc2NC(=O)c2ccco2)c1` it is -7.51% (inactive).
In the case of `CN(C)/C=C(\C(=O)c1cccc(Cl)c1)c1nnnn1-c1ccccc1`, the inhibition was -1.13% (inactive).
The figure for `Nc1ccc(C(=O)C(=O)c2ccc(N)cc2)cc1` is 1.62% (inactive); for `N=C(N)c1ccc(N)cc1` it is 2.89% (inactive).
The figure for `CCOC(=O)c1cc(CC)sc1NC(=O)CC1SC(N)=NC1=O` (stereo not drawn) is -8.66% (inactive); for `Cc1ccc(S(=O)(=O)Cn2nnnc2C(CC(C)C)N2CCN(C3CCCC3)CC2)cc1` (stereo not drawn) it is -5.05% (inactive); for `COc1ccc(C(=O)N/N=C(\Cc2ncc[nH]2)c2ccccc2)cc1` it is 1.55% (inactive).
Take `COc1cc(C(=O)N/N=C(\Cc2ncc[nH]2)c2ccccc2)cc(OC)c1OC`: the inhibition was -5.85% (inactive).
The figure for `CN(CC(=O)Nc1ccccc1Cl)C(=O)COC(=O)c1ccc(-c2ccc(O)cc2)cc1` is -4.29% (inactive); for `CCC(=O)Nc1ccc(C(=O)N/N=C/c2c(C)[nH]c3ccccc23)cc1` it is 10.2% (inactive).
The figure for `CC(CNC(=O)c1cc(COc2c(F)cccc2F)on1)Oc1cccnc1` (stereo not drawn) is 5.51% (inactive); for `O=C(/C=C/c1ccccc1)NC(=S)NNC(=O)c1cccnc1` it is 11.7% (inactive).
The figure for `O=C(NNC(=O)c1cnccn1)c1ccc(Cl)cc1` is -1.07% (inactive); for `O=C(NNC(=S)NC(=O)c1cccnc1)c1ccc(Cl)cc1` it is -8.92% (inactive); for `O=C(NNC(=S)NC(=O)c1cccnc1)c1ccc(F)cc1` it is 3.02% (inactive).
Regarding `O=C(NNC(=S)NC(=O)c1ccc(F)cc1)c1ccncc1`, the inhibition was -6.57% (inactive).
The figure for `COc1ccc(/C=C/C(=O)NC(=S)NNC(=O)c2cnccn2)cc1` is 22% (inactive).
The figure for `CSc1nsc(SCC(=O)N2CCCc3ccccc32)n1` is -4.75% (inactive); for `COc1ccc(NC(C)=O)c2nc(C)c(C)nc12` it is 2.97% (inactive).
Regarding `CC1(C)OC(c2ccccc2)=C/C(=C/C=C2C(=O)NC(=O)NC2=O)O1`, the inhibition is 22.3% (inactive).
The figure for `CC1(C)OC(c2ccccc2)=C/C(=C/C=Nc2ccccc2)O1` is -14.7% (inactive); for `CCN(CC)C(=O)Oc1cc(=O)n2c3c(cccc13)CCC2` it is 2.43% (inactive).
The figure for `Cc1cc(C(=O)Nc2ccc3c(c2)OCO3)no1` is 6.49% (inactive); for `O=C(COc1ccc(Cl)cc1Br)OCC(=O)c1ccc[nH]1` it is -4.26% (inactive); for `COc1cc(C2SCC(=O)Nc3c2c(=O)[nH]n3C2CCCCCC2)cc(OC)c1OC` (stereo not drawn) it is 3.42% (inactive).
The figure for `N#Cc1ccccc1OCC(=O)Nc1ccccc1C(=O)NC1CC1` is -6.65% (inactive).
`CCOC(=O)c1c(C)[nH]c(C(=O)N/N=C\c2ccccc2Cl)c1C`: the inhibition was 1.32% (inactive).
The figure for `O=C(Cn1nnc(-c2ccccc2)n1)N/N=C/c1cc([N+](=O)[O-])ccc1O` is 0.1% (inactive); for `COc1cc([N+](=O)[O-])cc(/C=N/NC(=O)Cn2nccc2C)c1O` it is 13.5% (inactive); for `Cc1cc(C)n(CC(=O)N/N=C/c2cc(Br)cc([N+](=O)[O-])c2O)n1` it is 15.4% (inactive).
With `O=C(Cn1nc2ccccc2n1)N/N=C/c1cc(Cl)cc([N+](=O)[O-])c1O`, the inhibition was 17.6% (inactive).
The figure for `Cc1cc(C)n(CC(=O)N/N=C/c2cccc([N+](=O)[O-])c2)n1` is 4.33% (inactive); for `CCOC(=O)c1c(C)[nH]c(C(=O)N/N=C\c2ccccc2O)c1C` it is 0.86% (inactive); for `COc1cc([N+](=O)[O-])cc(/C=N/NC(=O)Cn2nc(C)cc2C)c1O` it is -28.6% (inactive).
The figure for `COc1ccc(NC(=S)N(CCO)Cc2ccccc2)cc1` is 1.27% (inactive); for `CN(C(=O)c1cncc(Br)c1)C1C2CC3CC(C2)CC1C3` (stereo not drawn) it is 0.5% (inactive).
`O=C(COC(=O)C1CCC1)Nc1cc(S(=O)(=O)N2CCCCC2)ccc1Cl`: the inhibition is 3.86% (inactive).
The figure for `O=C(c1cc(C2CC2)nn1-c1ccccc1)N1CCN(c2ncc(C(F)(F)F)cc2Cl)CC1` is -6.87% (inactive); for `CCc1ccccc1NCC(=O)Nc1ccccc1C(=O)OC` it is -3.34% (inactive).
In the case of `Cc1c(C)c2ccc(OCC(=O)c3ccccc3)cc2oc1=O`, the inhibition is -16.6% (inactive).
The figure for `CC(=O)Nc1ccc(S(=O)(=O)N2CCN(CCc3ccccc3)CC2)cc1` is 0.26% (inactive); for `Nc1ccccc1N=Cc1c(O)n(CCC2=CCCCC2)c(=O)[nH]c1=O` it is -8.66% (inactive).
The figure for `COC(CNC(=O)C1CCCN(S(=O)(=O)c2c(C)noc2/C=C/c2cccs2)C1)OC` (stereo not drawn) is 9.65% (inactive); for `O=C(OCc1ccccc1)N1CCC2CC1c1cc(-c3ccccc3)ccc12` (stereo not drawn) it is -8.29% (inactive).
On to `CCOc1cccc(CN2CCCC(CNC(=O)c3cccc(OC)c3OC)C2)c1` (stereo not drawn), for which the inhibition is 0.84% (inactive).
The figure for `COc1ccc(CCNC(=O)COC(=O)c2cc(S(=O)(=O)N3CCCC3)ccc2O)cc1` is -7.2% (inactive); for `C=CCCN(C(C(=O)OC)C(C)C)S(=O)(=O)c1ccccc1Br` (stereo not drawn) it is -12.7% (inactive); for `COc1ccc(Br)cc1/C=N/NC(=O)Cn1nnnc1N` it is 0.27% (inactive).
The figure for `O=C(N/N=C/c1cc([N+](=O)[O-])ccc1O)C1CC1` is 4.39% (inactive); for `Cc1ccc(C)c(NC(=O)CCC(=O)N/N=C/c2cc([N+](=O)[O-])ccc2O)c1` it is 8.85% (inactive).
The figure for `O=C(N/N=C/c1cc([N+](=O)[O-])ccc1O)Nc1ccccc1` is -0.02% (inactive); for `Cc1ccccc1NC(=O)CCC(=O)N/N=C/c1cc([N+](=O)[O-])ccc1O` it is 10.1% (inactive).
For `CN1CCN(CCC(=O)N/N=C/c2cc([N+](=O)[O-])ccc2OC(F)F)CC1`, the inhibition is -8.9% (inactive).
The figure for `Cc1ccc(NC(=O)CCC(=O)N/N=C/c2cc([N+](=O)[O-])ccc2O)cc1` is -7.13% (inactive); for `Nc1nnnn1CC(=O)N/N=C/c1cc([N+](=O)[O-])ccc1Cl` it is -6.51% (inactive).
The figure for `Cc1cc(C)c2c(c1)-c1c(ssc1=S)C(C)(C)N2C(=O)CSc1nncn1C` is 9.33% (inactive).
The figure for `O=c1[nH]c(=O)n(Cc2ccco2)c(O)c1/C=N/N1CCCCCC1` is 12.8% (inactive); for `CCN(CC(=O)Nc1c(F)cccc1F)C(=O)CSCc1c(C)noc1C` it is -12.8% (inactive); for `COCCn1c(C)cc(C(=O)COC(=O)CNC(=O)c2ccccc2)c1C` it is 4.38% (inactive).
